From PubChem BioAssay (NCATS) come the findings set out here.

SMILES strings stand for the structures. Inconclusive results are not listed. Calls of active or inactive are those of the source. Calls follow the shape of the dose curve; as a rule, active = well fitted curve in the direction sought with a large enough effect; inconclusive = small, poorly fitted or top-dose-only effect, or another doubt; inactive = no such curve, though single readings can be large; an effect the other way counts as inactive or inconclusive.

In experiment [1] the target is Alpha-galactosidase A (Homo sapiens) (UniProt P06280). As to the kind of experiment: Counterscreen for Glucocerebrosidase Inhibitors: qHTS Assay for Human alpha-Galactosidase at pH 4.5 (AID 992). A digest of the protocol: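 Enzyme at 2 nM final was combined with compound (0.7 nM to 77 uM) and 80 uM 4-methylumbelliferyl alpha-D-galactopyranoside in 50 mM citric acid, 0.005% Tween-20, pH 4.5. After 20 min at room temperature, fluorescence was read (Ex 365/Em 440 nm); AC50 came from Hill fits.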
Alpha-galactosidase A (Homo sapiens), sequence (P06280 whole entry, looked up): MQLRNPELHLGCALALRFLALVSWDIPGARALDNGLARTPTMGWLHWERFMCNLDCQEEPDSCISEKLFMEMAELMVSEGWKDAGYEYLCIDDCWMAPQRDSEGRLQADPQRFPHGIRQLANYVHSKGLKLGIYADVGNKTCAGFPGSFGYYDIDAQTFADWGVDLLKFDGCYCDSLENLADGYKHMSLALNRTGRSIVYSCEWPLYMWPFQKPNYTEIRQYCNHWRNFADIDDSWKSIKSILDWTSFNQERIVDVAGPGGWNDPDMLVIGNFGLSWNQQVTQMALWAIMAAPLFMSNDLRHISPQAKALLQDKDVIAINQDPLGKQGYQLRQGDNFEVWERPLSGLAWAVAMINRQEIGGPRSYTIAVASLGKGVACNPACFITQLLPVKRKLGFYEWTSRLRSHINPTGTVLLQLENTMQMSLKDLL

Experiment [2] can be described thus: Cell Viability - LYMP2-013 (AID 970). Also: series mostly up to about 92 µM; nearly all actives have a fitted effect of over 55% in size. An outline of the steps: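 Human lymphoblastoid LYMP2-013 cells, 2500/well, treated 24 h at 37 C in complete medium; viability as intracellular ATP by CellTiter-Glo luminescence after 30 min. AC50 from Hill fits of qHTS concentration-response.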
Experiment [3] can be described thus: Cell Viability - LYMP2-015 (AID 971). Also: nearly all actives have a fitted effect of over 55% in size. An outline of the steps:
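LYMP2-015 human lymphoblastoid cells (2500/well) in complete medium, compound-treated 24 h at 37 C; viability read as cellular ATP by CellTiter-Glo luminescence after 30 min at room temperature. AC50 from Hill-equation fits of qHTS concentration-response data.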

The nature of experiment [4]: Cell Viability - LYMP2-017 (AID 972). Also: series mostly up to about 92 µM; nearly all actives have a fitted effect of over 55% in size. An outline of the steps:
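LYMP2-017 human lymphoblastoid cells (2500/well) settled 5 hr at 37 C, then exposed to compound 24 hr at 37 C in complete medium. Viability taken as intracellular ATP by CellTiter-Glo luminescence after 30 min at RT; AC50 from Hill fits.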

Experiment [5] is described as follows: Cell Viability - LYMP2-019 (AID 973). Also: nearly all actives have a fitted effect of over 55% in size. A digest of the protocol: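 Human lymphoblastoid LYMP2-019 cells (2500/well) preincubated 5 h at 37 C, then treated 24 h at 37 C in complete medium. Viability by CellTiter-Glo ATP luminescence after 30 min at room temperature; AC50 from Hill fits.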
The nature of experiment [6]: Cell Viability - LYMP2-021 (AID 974). An outline of the steps: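 Human lymphoblastoid LYMP2-021 cells, 2500/well in complete medium, treated 24 hours at 37 C. Intracellular ATP by CellTiter-Glo luminescence (30 min, RT); AC50 from Hill fits of concentration-response.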
Experiment [7] in a line: Cell Viability - LYMP2-023 (AID 975). A digest of the protocol:
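LYMP2-023 human lymphoblastoid cells, 2500/well, preincubated 5 hr at 37 C, then compound-treated 24 hr at 37 C in complete medium. CellTiter-Glo luminescence (ATP) after 30 min at room temperature; AC50 from Hill-equation fits; tetraoctylammonium bromide positive control.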

A short description of experiment [8]: Cell Viability - LYMP2-025 (AID 976). Also: series mostly up to about 92 µM. An outline of the steps:
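Human lymphoblastoid LYMP2-025 cells, 2500/well, exposed 24 h at 37 C in complete medium in 1536-well qHTS. Viability as cellular ATP by CellTiter-Glo luminescence; AC50 from Hill fits of concentration-response data.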

Experiment [9] can be described thus: Cell Viability - LYMP2-002 (AID 977).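 Also: series mostly up to about 92 µM; compound exposure lasted 24 h at 37 °C.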 A digest of the protocol: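 Cytotoxicity is scored as concentration-dependent loss of cellular ATP in a human lymphoblastoid line after 24 hr compound treatment at 37 C. AC50 is obtained by modelling concentration-response data with the Hill equation.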
Experiment [10] is described as follows: Cell Viability - LYMP2-006 (AID 978). Also: series mostly up to about 92 µM; nearly all actives have a fitted effect of over 60% in size. An outline of the steps:
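Human lymphoblastoid cells, 2500 per well, were preincubated 5 hr at 37 C, then exposed to compounds for 24 hr at 37 C in complete medium. Viability was read as intracellular ATP by CellTiter-Glo luminescence; AC50 from Hill-equation fits of qHTS concentration-response data.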

A short description of experiment [11]: Cell Viability - LYMP2-007 (AID 979).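 Also: cells exposed to compound for 24 h before reading; nearly all actives have a fitted effect of over 60% in size.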 Also: potency is read from the fitted curve at half-maximal effect. A digest of the protocol:
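Human lymphoblastoid LYMP2-007 cells (2500/well) preincubated 5 h at 37 C, then treated 24 h at 37 C in complete medium. Viability by CellTiter-Glo ATP luminescence after 30 min at room temperature; AC50 from Hill fits.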

Experiment [12] is described as follows: Cell Viability - LYMP2-008 (AID 980). Also: nearly all actives have a fitted effect of over 60% in size. An outline of the steps:
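LYMP2-008 lymphoblastoid cells (2500/well) plated 5 h, then treated 24 h at 37 C in complete medium. Viability read as intracellular ATP by CellTiter-Glo luminescence after 30 min at room temperature; AC50 from Hill fits.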

Experiment [13] can be described thus: Cell Viability - LYMP2-010 (AID 981). Also: nearly all actives have a fitted effect of over 55% in size. A digest of the protocol: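 Human lymphoblastoid LYMP2-010 cells (2500/well) treated 24 h at 37 C in complete medium; viability read as intracellular ATP by CellTiter-Glo luminescence. AC50 from Hill fits of concentration-response data; tetraoctylammonium bromide positive control.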
A short description of experiment [14]: Cell Viability - LYMP2-012 (AID 982).
Experiment [15] is described as follows: Cell Viability - LYMP2-014 (AID 983). Also: series mostly up to about 92 µM; nearly all actives have a fitted effect of over 50% in size. A digest of the protocol:
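LYMP2-014 human lymphoblastoid cells, 2500/well, treated 24 h at 37 C in complete medium; viability by CellTiter-Glo ATP luminescence after 30 min at room temperature. AC50 from Hill fits of qHTS concentration-response; tetraoctylammonium bromide positive control.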

The nature of experiment [16]: Cell Viability - LYMP2-016 (AID 984). Also: nearly all actives have a fitted effect of over 55% in size. An outline of the steps:
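Human lymphoblastoid cells (LYMP2-016), 2500/well in complete medium, preincubated 5 hr at 37 C, then compound-treated 24 hr at 37 C. Intracellular ATP read by CellTiter-Glo luminescence after 30 min at room temperature; AC50 from Hill-equation concentration-response fits.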

A short description of experiment [17]: Cell Viability - LYMP2-018 (AID 985).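 Also: compound exposure lasted 24 hr at 37 °C; nearly all actives have a fitted effect of over 50% in size.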 An outline of the steps: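 Human lymphoblastoid LYMP2-018 cells, 2500/well, settled 5 hr at 37 C then exposed to compound 24 hr at 37 C; intracellular ATP measured by CellTiter-Glo luminescence. AC50 from Hill-equation concentration-response fits.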
Experiment [18] can be described thus: Cell Viability - LYMP2-020 (AID 986). A digest of the protocol:
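Human lymphoblastoid LYMP2-020 cells (2500/well) preincubated 5 h at 37 C, then treated 24 h at 37 C. Viability measured as intracellular ATP by CellTiter-Glo luminescence after 30 min at room temperature; AC50 from Hill fits.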

A short description of experiment [19]: Cell Viability - LYMP2-022 (AID 987). Also: nearly all actives have a fitted effect of over 55% in size. A digest of the protocol: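 LYMP2-022 lymphoblastoid cells (2500/well, complete medium) were treated with compounds for 24 hours at 37 C; intracellular ATP was then read by CellTiter-Glo luminescence after 30 min at room temperature. AC50 values were derived from Hill-equation fits.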
Experiment [20] is described as follows: Cell Viability - LYMP2-024 (AID 988). Also: nearly all actives have a fitted effect of over 60% in size. An outline of the steps: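 Human lymphoblastoid LYMP2-024 cells (2500/well) rested 5 hr, then treated with compound for 24 hr at 37 C in complete medium. Viability was measured as intracellular ATP by CellTiter-Glo luminescence. AC50 values came from Hill-equation fits.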

With `O=c1c(O)c(-c2ccc(O)cc2O)oc2cc(O)cc(O)c12`, in experiment [1], the call was inactive.

Turning to `CCCc1cc(=O)[nH]c(=S)[nH]1`, the Potency result in [2], in experiment [3], in [4], in experiment [5], in [6] and in [7] was “inactive” in each case. The Potency entry in [8], in experiment [9], in [10], in experiment [11], in experiment [12] and in experiment [13] was “inactive” in each case. Moreover, the Potency entry in experiment [14], in experiment [15], in experiment [16], in [17], in experiment [18] and in experiment [19] was “inactive” each time. For the same compound, the Potency result in experiment [20] was “inactive”.

As for `Cc1nc2n(c(=O)c1CCN1CCC(c3noc4cc(F)ccc34)CC1)CCCC2`, the result in experiment [1] was inactive.

As for `Oc1ccc(-c2nc(-c3ccc(F)cc3)c(-c3ccncc3)[nH]2)cc1`, the compound was called inactive in [1].

`NNc1nncc2ccccc12`: the outcome in experiment [1] was inactive.

Take `CCc1nc(N)nc(N)c1-c1ccc(Cl)cc1`: the Potency result in experiment [2], in experiment [4], in experiment [7], in experiment [8], in experiment [10] and in experiment [15] was “inactive” throughout. The Potency entry in experiment [16], in experiment [17], in experiment [18] and in [19] was “inactive” throughout. Also, the Potency in experiment [11] is 50.1 µM (active).

Take `O=c1ccc2ccc(O)c(O)c2o1`: the compound was classed as inactive in experiment [1].

Consider `CC1(C)C(=O)N(CCN2CCC(C(=O)c3ccc(F)cc3)CC2)c2ccccc21`, for which, in [1], the compound was classed as inactive.

`O=c1c(O)c(-c2cc(O)c(O)c(O)c2)oc2cc(O)cc(O)c12`: the call in experiment [1] was inactive.

For `Cc1c(OCC(F)(F)F)ccnc1CS(=O)c1nc2ccccc2[nH]1` (stereo not given), in experiment [1], the compound was classed as inactive.

In the case of `NCCCCNCCCN`, in [1], the call was inactive.

Turning to `O=C(O)c1cccnc1Nc1cccc(C(F)(F)F)c1`, the outcome in [1] was inactive.

Regarding `O=C(CCc1ccc(O)cc1)c1c(O)cc(O)cc1O`, in [1], the result was inactive.

Turning to `Cc1cc(O)c2c(c1)C(=O)c1cc(O)cc(O)c1C2=O`, the Potency entry in [3], in experiment [8], in experiment [14] and in experiment [19] was “inactive” in each case. In addition, in [1], the compound was classed as inactive.

For `CC(=O)Nc1ccc(O)cc1`, the Potency result in experiment [2], in [3], in experiment [4], in [5], in experiment [6] and in experiment [7] was “inactive” in each case. Moreover, the Potency entry in [8], in [9], in experiment [10], in experiment [11], in experiment [12] and in experiment [13] was “inactive” in each case. The Potency entry in [14], in experiment [15], in experiment [16], in [17], in [18] and in experiment [19] was “inactive” throughout. Also, in experiment [20], the Potency entry is “inactive”.

For the compound `C[C@H](Cc1ccc(O)c(O)c1)[C@@H](C)Cc1ccc(O)c(O)c1`, the compound was called inactive in experiment [1].

With `c1ccc2[nH]c(-c3cscn3)nc2c1`, the Potency result in [2], in experiment [3], in [4], in [5], in [6] and in [7] was “inactive” throughout. Further, the Potency entry in experiment [8], in experiment [9], in [10], in experiment [11], in experiment [12] and in [13] was “inactive” throughout. Further, the Potency result in experiment [14], in [15], in experiment [16], in experiment [17], in experiment [18] and in experiment [19] was “inactive” throughout. Besides, the Potency result in [20] was “inactive”.

As to `O=C1c2ccccc2-c2n[nH]c3cccc1c23`, the outcome in experiment [1] was inactive.

With `CCCCC(CC)COC(=O)C(C#N)=C(c1ccccc1)c1ccccc1` (stereo not given), the Potency entry in experiment [2], in experiment [3], in experiment [4], in [5], in [6] and in [7] was “inactive” throughout. Besides, the Potency result in experiment [8], in [9], in experiment [10], in [11], in experiment [12] and in [13] was “inactive” throughout. Further, the Potency result in experiment [14], in experiment [15], in [16], in experiment [17], in [18] and in experiment [19] was “inactive” in each case. For the same compound, in experiment [20], the Potency result is “inactive”.

With `Cc1ccc(C)c(OCCCC(C)(C)C(=O)O)c1`, the Potency result in experiment [2], in experiment [3], in experiment [4], in experiment [5], in experiment [6] and in [7] was “inactive” each time. The Potency result in experiment [8], in [9], in [10], in experiment [11], in experiment [12] and in [13] was “inactive” each time. For the same compound, the Potency result in experiment [14], in experiment [15], in experiment [16], in experiment [17], in [18] and in [19] was “inactive” in each case. The Potency result in [20] was “inactive”.

Consider `COc1ccc2cc([C@H](C)C(=O)O)ccc2c1`, for which the compound was called inactive in [1].
